The structures appear in SMILES notation. Records with an inconclusive call do not appear. Active and inactive are the calls of the source. Unless noted, the call rests on the fitted dose curve; in most records, active means well fitted curve in either direction with a large enough effect (not every such curve was filed as active); inconclusive means small, poorly fitted or top-dose-only effect, or another doubt; inactive means flat fitted curve, though single readings scatter.

Chain of Cytochrome P450 1A2 (Homo sapiens) (P05177 whole entry, looked up): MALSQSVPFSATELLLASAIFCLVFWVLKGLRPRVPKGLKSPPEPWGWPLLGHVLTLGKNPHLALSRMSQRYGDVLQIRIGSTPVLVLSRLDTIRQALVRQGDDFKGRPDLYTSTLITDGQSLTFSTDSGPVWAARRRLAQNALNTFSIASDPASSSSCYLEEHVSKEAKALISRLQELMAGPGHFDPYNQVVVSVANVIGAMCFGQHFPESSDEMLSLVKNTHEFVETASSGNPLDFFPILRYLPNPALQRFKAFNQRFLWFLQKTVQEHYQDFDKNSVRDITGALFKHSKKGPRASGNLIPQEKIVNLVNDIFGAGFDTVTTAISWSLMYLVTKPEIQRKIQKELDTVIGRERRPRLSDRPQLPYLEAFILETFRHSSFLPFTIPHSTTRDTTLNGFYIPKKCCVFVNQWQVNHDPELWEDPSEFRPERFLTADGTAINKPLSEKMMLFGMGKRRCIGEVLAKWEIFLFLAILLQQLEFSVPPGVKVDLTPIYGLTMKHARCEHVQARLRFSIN

One test deals with Cytochrome P450 1A2 (Homo sapiens) (UniProt P05177). Description: p450-cyp1a2 (AID 410; calls by dose curve; further: potency means the concentration at half of the fitted maximal effect;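 on activity change, negative = inhibition: -100% = full effect of reference inhibitor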). The following applies: recombinant CYP1A2, luciferin-ME demethylation, luminescence; series mostly up to 11.4 µM. The procedure, abridged:
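O-Demethylation of luciferin 6' methyl ether by human CYP1A2 is monitored as luciferase luminescence. Substrate sits at Km (100uM); enzyme is 20nM. Values are scaled to 57 uM furafylline as maximal inhibition.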
For `Cc1cc([N+](=O)[O-])c(C)c(Br)c1C`, the Potency was 1 µM (active).

As to `CC1=C[N+](=O)c2ccccc2[N+]1=O`, the Potency is 6.31 µM (active).

Consider `Nc1ncnc2nc(N3CCN(CCO)CC3)[nH]c12`, for which the activity change, negative = inhibition is -1.2% [at 2.29 µM] (inactive).

On to `C[C@H]1CN(CCO)CCN1c1ccccc1`, for which the Potency result was “inactive”.

In the case of `C(=Nc1cnc2ccccc2c1)c1ccc2ccccc2n1`, the Potency is 3.98 µM (active).

With `Nc1ncnc2nn([C@H]3O[C@@H](CO)[C@@H](O)[C@H]3O)nc12`, the Potency entry is “inactive”.

As for `CCOC(=O)[C@@H](O)Cc1cnc2ccccc2n1`, the Potency was 3.16 µM (active).

For the compound `COc1ccc2c3c([nH]c2c1)[C@H]1C[C@@H]2[C@@H](C[C@@H](O)[C@H](OC)[C@H]2C(=O)O)CN1CC3`, the Potency entry was “inactive”.

As for `N[C@@H](CSCc1ccc(I)cc1)C(=O)O`, the activity change, negative = inhibition is -12% [at 2.29 µM] (inactive).

Consider `Cc1ncc(CN=Cc2ccc(Cl)cc2)c(N)n1`, for which the Potency was 5.01 µM (active).

For `Nc1nc(-c2ccc3ccccc3c2)cc(-c2cc(-c3ccc4ccccc4c3)nc(N)n2)n1`, the Potency was 0.501 µM (active).

`Nc1ncnc2c1nc(-c1ccccc1)n2[C@H]1O[C@@H](CO)[C@@H](O)[C@H]1O`: the activity change, negative = inhibition was -16.8% [at 2.29 µM] (inactive).

Take `OC[C@@H](O)CNc1ncnc2ccccc12`: the Potency entry was “inactive”.

For the compound `O=C(NCc1cccnc1)[C@@H]1[C@@H](C(=O)O)[C@H]2CC[C@@H]1O2`, the Potency entry was “inactive”.

As to `Nc1nc(-c2ccccc2)c(-c2ccccc2)c(-c2nc(N)nc(-c3ccccc3)c2-c2ccccc2)n1`, the Potency entry was “inactive”.

In the case of `C[C@@]1(CCOCc2ccccc2)NC(=O)NC1=O`, the Potency entry is “inactive”.

In the case of `O=C(O)[C@H]1CC=CC[C@@H]1C(=O)Nc1cccc(O)c1`, the Potency result is “inactive”.

For the compound `Oc1ccc2ccccc2c1C=NCc1c(O)ccc2ccccc12`, the Potency was 1.58 µM (active).

Turning to `O=C(O)CSc1cc(-c2ccccc2)nc2ccccc12`, the activity change, negative = inhibition is -4.7% [at 2.29 µM] (inactive).

For the compound `C[C@@H](CSC(=N)N)C(N)=O`, the activity change, negative = inhibition is -6.6% [at 2.29 µM] (inactive).

For `COc1ccc2[nH]c3cc4c(=O)c5cc(OC)ccc5[nH]c4cc3c(=O)c2c1`, the activity change, negative = inhibition is -6% [at 2.29 µM] (inactive).

In the case of `S=C(S)NCCN1CCNCC1`, the Potency entry was “inactive”.

With `Cc1cc(C)c2nc3c(c([C@H](O)[C@@H]4CCCCN4)c2c1)CC/C3=C/c1ccc(Cl)cc1`, the Potency result was “inactive”.

Test system in the next test: not listed separately
Description: NFAT Signaling Pathway (AID 444).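 Further: carbachol stimulus at about its EC50 of 1 µM final; on the % scale 0 is the no-effect control and ±100 the full control effect.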 To be noted: Jurkat NFAT-bla M1, carbachol, beta-lactamase ratio, 5 h; at 7.69 µM (top of the series) unless noted. A digest of the protocol:
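Jurkat cells carrying an NFAT-driven β-lactamase reporter and co-transfected muscarinic M1 receptor were treated with compound plus carbachol (1 uM final, an EC50 level) for 5 h at 37 °C. CCF4 loading followed for 1 h at RT; 460/530 nm ratio gave %activity.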
With `O=C(O)c1cccc(C(=O)O)c1S(=O)Cc1ccccc1` (configuration not stated), the activity change, negative = inhibition was 7.39% (inactive).

Turning to `CC(C)NCC[C@@H](O)c1cc2ccccc2o1`, the activity change, negative = inhibition was -2.7% (inactive).

For `CCn1c2ccccc2c2nnc(NCCCO)nc21`, the activity change, negative = inhibition was 10.3% (inactive).

On to `Nc1cccc2cc(S(=O)(=O)Nc3ccc(C(=O)O)cc3)ccc12`, for which the activity change, negative = inhibition is 12.7% (inactive).

Consider `O=C(O)CSc1ncccc1[N+](=O)[O-]`, for which the activity change, negative = inhibition was 2.05% (inactive).

Turning to `O=C(O)/C=C(/C(=O)O)[C@]12CCN3CC4=CCO[C@@H]5CC(=O)N[C@@H]1[C@H]5[C@H]4C[C@H]32`, the activity change, negative = inhibition was -1.3% (inactive).

`CCSC[C@@H](N)C(=O)O`: the activity change, negative = inhibition was -9.5% (inactive).

`N#CC1(Nc2ccc(-c3ccc(NC4(C#N)CCCC4)cc3)cc2)CCCC1`: the activity change, negative = inhibition is 14.8% (inactive).

In the case of `C/C(=N/O)[C@@H]1C[C@H](CC(=O)O)C1(C)C`, the activity change, negative = inhibition was 9.94% (inactive).

On to `ClC(Cl)(Cl)C(N1CCN(c2ccccc2)CC1)N1CCN(c2ccccc2)CC1`, for which the activity change, negative = inhibition was -2.17% (inactive).

In the case of `O=C(O)CC[C@]1(C(=O)O)CCC(=O)c2ccccc21`, the activity change, negative = inhibition was 4.42% (inactive).

For the compound `[N-]=[N+]=NC[C@@H]1O[C@@H](n2cnc3c(N)ncnc32)[C@@H]2O[C@@H]21`, the activity change, negative = inhibition was 10.3% (inactive).

In the case of `O=C(O)COc1c(Cl)cc(Cl)c2cccnc12`, the activity change, negative = inhibition was 1.63% (inactive).

As for `CN(C)c1ccc(C2N([C@H](C#N)c3ccc(N(C)C)cc3)CCCN2[C@@H](C#N)c2ccc(N(C)C)cc2)cc1` (some centres not stated), the activity change, negative = inhibition is -11.3% (inactive).

With `C#CCOCCCC(=O)O`, the activity change, negative = inhibition was 0.738% (inactive).

With `CCC(C)(C)c1ccc(Oc2cccc(C(=O)O)c2)cc1`, the activity change, negative = inhibition is -3.61% (inactive).

In the case of `Cc1cc([N+](=O)[O-])c(C)c(Br)c1C`, the activity change, negative = inhibition is -7.3% (inactive).

As for `CC1=C[N+](=O)c2ccccc2[N+]1=O`, the activity change, negative = inhibition was 13.8% (inactive).

Consider `Nc1ncnc2nc(N3CCN(CCO)CC3)[nH]c12`, for which the activity change, negative = inhibition is 8.33% (inactive).

Regarding `C[C@H]1CN(CCO)CCN1c1ccccc1`, the activity change, negative = inhibition was -5.83% (inactive).

Turning to `C(=Nc1cnc2ccccc2c1)c1ccc2ccccc2n1`, the activity change, negative = inhibition was 3.2% (inactive).

On to `Nc1ncnc2nn([C@H]3O[C@@H](CO)[C@@H](O)[C@H]3O)nc12`, for which the activity change, negative = inhibition is 5.89% (inactive).

`CCOC(=O)[C@@H](O)Cc1cnc2ccccc2n1`: the activity change, negative = inhibition was -6.57% (inactive).

On to `COc1ccc2c3c([nH]c2c1)[C@H]1C[C@@H]2[C@@H](C[C@@H](O)[C@H](OC)[C@H]2C(=O)O)CN1CC3`, for which the activity change, negative = inhibition is 0.887% (inactive).

Regarding `N[C@@H](CSCc1ccc(I)cc1)C(=O)O`, the activity change, negative = inhibition is 0.82% (inactive).

In the case of `Cc1ncc(CN=Cc2ccc(Cl)cc2)c(N)n1`, the activity change, negative = inhibition was 23.1% (inactive).

`Nc1nc(-c2ccc3ccccc3c2)cc(-c2cc(-c3ccc4ccccc4c3)nc(N)n2)n1`: the activity change, negative = inhibition was 9.25% (inactive).

With `Nc1ncnc2c1nc(-c1ccccc1)n2[C@H]1O[C@@H](CO)[C@@H](O)[C@H]1O`, the activity change, negative = inhibition was 6.55% (inactive).

Consider `OC[C@@H](O)CNc1ncnc2ccccc12`, for which the activity change, negative = inhibition was 9.96% (inactive).

Take `O=C(NCc1cccnc1)[C@@H]1[C@@H](C(=O)O)[C@H]2CC[C@@H]1O2`: the activity change, negative = inhibition was 4.54% (inactive).

`Nc1nc(-c2ccccc2)c(-c2ccccc2)c(-c2nc(N)nc(-c3ccccc3)c2-c2ccccc2)n1`: the activity change, negative = inhibition is 16.1% (inactive).

Take `C[C@@]1(CCOCc2ccccc2)NC(=O)NC1=O`: the activity change, negative = inhibition was -2.8% (inactive).

`O=C(O)[C@H]1CC=CC[C@@H]1C(=O)Nc1cccc(O)c1`: the activity change, negative = inhibition is 9.88% (inactive).

Take `Oc1ccc2ccccc2c1C=NCc1c(O)ccc2ccccc12`: the activity change, negative = inhibition is 12.6% (inactive).

Turning to `O=C(O)CSc1cc(-c2ccccc2)nc2ccccc12`, the activity change, negative = inhibition is 10.2% (inactive).

Turning to `C[C@@H](CSC(=N)N)C(N)=O`, the activity change, negative = inhibition was 13.8% (inactive).

Take `COc1ccc2[nH]c3cc4c(=O)c5cc(OC)ccc5[nH]c4cc3c(=O)c2c1`: the activity change, negative = inhibition is -1.64% (inactive).

Regarding `S=C(S)NCCN1CCNCC1`, the activity change, negative = inhibition was -3.23% (inactive).

Regarding `Cc1cc(C)c2nc3c(c([C@H](O)[C@@H]4CCCCN4)c2c1)CC/C3=C/c1ccc(Cl)cc1`, the activity change, negative = inhibition was -2.24% (inactive).

The values above are taken from PubChem BioAssay (NCATS).
